We go through eight compounds from the supplement of paper PMC9262897, “Low-cost anti-mycobacterial drug discovery using engineered E. coli” (Nature Communications, 2022).

For this test, the system named is E. coli TESEC Mtb Alr. Description: growth (OD600 after 10 h); higher = more growth (less inhibition). The conditions noted are these: compound 0.1 mM. The method, then: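 TESEC Mtb Alr E. coli, or the Alr+ wild-type control, in 384-well plates with Prestwick library compounds at 0.1 mM and 1% DMSO, across arabinose induction levels of 1E3 to 1E7 nM. Growth is read as OD600 after 10 h at 37 °C in triplicate biological replicates.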

Where [1] appears, read: arabinose 1000 nM, raw OD600 reference: median of DMSO wells 0.294, cell-free background 0.041.
[2] abbreviates: arabinose 10000 nM, raw OD600 reference: median of DMSO wells 0.264, cell-free background 0.041.
Setting [3] is: arabinose 100000 nM, raw OD600 reference: median of DMSO wells 0.201, cell-free background 0.041.
The mark [4] stands for this setting: arabinose 1000000 nM, raw OD600 reference: median of DMSO wells 0.193, cell-free background 0.041.
Where [5] appears, read: arabinose 10000000 nM, raw OD600 reference: median of DMSO wells 0.146, cell-free background 0.041.

Where a name gives a salt, the structure may show the parent alone. ± gives the standard deviation of the averaged measurements.

Consider `O=C(CCCCCCC(=O)Nc1ccccc1)NO` [Vorinostat], for which the growth runs as follows: under setting [1], 0.295 ± 0.0062; under setting [2], 0.238 ± 0.0041; under setting [3], 0.164 ± 0.012; under setting [4], 0.153 ± 0.0023; under setting [5], 0.124 ± 0.011.

Compound `O=P(O)(O)C(O)(Cn1ccnc1)P(=O)(O)O` [Zoledronic acid hydrate] showed a growth under setting [1] of 0.279 ± 0.0055; a growth under setting [2] of 0.278 ± 0.0062; a growth under setting [3] of 0.192 ± 0.022; a growth under setting [4] of 0.211 ± 0.0037; a growth under setting [5] of 0.134 ± 0.0016.

In the case of `CCN(CC)CCOC(=O)C(c1ccccc1)c1ccccc1` [Adiphenine hydrochloride], the growth under setting [1] came out at 0.309 ± 0.033; the growth under setting [2] turned out to be 0.252 ± 0.004; the growth under setting [3] came to 0.168 ± 0.0062; the growth under setting [4] amounted to 0.14 ± 0.0034; the growth under setting [5] came to 0.142 ± 0.0034.

`c1ccc2c(c1)CCCC2C1=NCCN1` (stereo not given) [Tetrahydrozoline hydrochloride] registered a growth under setting [1] of 0.297 ± 0.012; a growth under setting [2] of 0.247 ± 0.0046; a growth under setting [3] of 0.184 ± 0.015; a growth under setting [4] of 0.174 ± 0.0044; a growth under setting [5] of 0.14 ± 0.0055.

Consider `CNCC(O)c1ccc(O)c(O)c1` (stereo not given) [Racepinephrine HCl], for which the growth runs as follows: under setting [1], 0.302 ± 0.0045; under setting [2], 0.291 ± 0.0096; under setting [3], 0.199 ± 0.0083; under setting [4], 0.186 ± 0.0042; under setting [5], 0.155 ± 0.0036.

Turning to `COc1ccccc1N1CCN(CCCCNC(=O)c2ccc3ccccc3c2)CC1`, the growth was 0.179 ± 0.013 under setting [1]; 0.2704 ± 0.0024 under setting [2]; 0.195 ± 0.019 under setting [3]; 0.124 ± 0.0029 under setting [4]; 0.182 ± 0.0013 under setting [5].

`CN(C)CCC[C@@]1(c2ccc(F)cc2)OCc2cc(C#N)ccc21` [Escitalopram oxalate]: the growth under setting [1] is 0.281 ± 0.014; the growth under setting [2] is 0.251 ± 0.015; the growth under setting [3] is 0.199 ± 0.0081; the growth under setting [4] worked out at 0.157 ± 0.0041; the growth under setting [5] worked out at 0.143 ± 0.007.

Regarding `CC1(C)[C@H](C(=O)O)N2C(=O)C[C@H]2S1(=O)=O` [Sulbactam], the growth was found to be 0.305 ± 0.0083 under setting [1]; 0.263 ± 0.0075 under setting [2]; 0.244 ± 0.009 under setting [3]; 0.202 ± 0.015 under setting [4]; 0.165 ± 0.01 under setting [5].
